Results: PubChem BioAssay
For some assays here: Measured potencies and affinities stand elsewhere. Active and inactive are the calls of the source. Unless noted, how the calls were made is not given here.

How the values were obtained:
[1] = antimalarial activity against Dd2 strain (AID 2302;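 active means growth inhibition above 50% at the single 2 µM test dose, taken to imply half-maximal potency below 2 µM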;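 further: 0% = DMSO untreated growth and 100% = chloroquine plus artemisinin killed control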); details: P. falciparum Dd2 in RBCs, LDH growth readout, 72 h; at 2 µM; hits give high values
[2] = HepG2 cytotoxicity, primary screen, cytotoxicity control for P. falciparum antimalarial project, cell-based, ATP luminescence (AID 2303;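 active means inhibition above 50%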;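 further: 0% = DMSO wells and 100% = digitonin-killed cells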); details: HepG2 viability, 24-48 h, at 10 µM, hits give high values
[3] = molecular target: L-lactate dehydrogenase (Plasmodium falciparum (isolate CDC / Honduras)) (UniProt Q27743); assay: PfLDH activity inhibition – cell lysate, 3D7 strain, counter-screen for P. falciparum growth inhibition project (AID 2304);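 further: 0% = vehicle and 100% = reference inhibitor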; details: P. falciparum 3D7 crude extract, LDH APAD/NBT absorbance; at 2 µM; hits give high values
[4] = inhibition of 3D7 malaria parasite growth – strain 3D7 (AID 2306);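 further: 0% = DMSO wells and 100% = chloroquine plus artemisinin control wells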; details: P. falciparum 3D7 erythrocytic growth, LDH absorbance, 72 h; at 2 µM; hits give high values
[5] = molecular target: Calcium-dependent protein kinase 1 (Plasmodium falciparum (isolate 3D7)) (UniProt P62344); assay: PfCDPK1 kinase inhibitors, biochemical, TCAMS library (AID 1159585; cut-off not given, nearly all actives have IC50 up to about 0.98 µM;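 further: inhibitors leave more ATP so luminescence rises with inhibition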); details: recombinant PfCDPK1, Kinase-Glo ATP depletion luminescence
[6] = molecular target: Plasmodium falciparum protein kinase 6 (PK6, PF3D7_1337100) (UniProt Q8IDW1); assay: PfPK6 kinase inhibitors, biochemical, TCAMS library (AID 1159586); details: recombinant PfPK6, Kinase-Glo ATP depletion luminescence
[7] = molecular target: Protein kinase 7 (PK7), Plasmodium falciparum 3D7 (PF3D7_0213400) (UniProt Q7YTF7); assay: inhibition of Plasmodium PK7 catalytic activity – biochemical, TCAMS antimalarial set, Kinase-Glo luminescence (AID 1159587); details: recombinant PfPK7, Kinase-Glo ATP depletion luminescence
[8] = molecular target: Calcium-dependent protein kinase 4 (Plasmodium falciparum (isolate 3D7)) (UniProt Q8IBS5); assay: PfCDPK4 kinase inhibitors, biochemical, TCAMS library (AID 1159588; cut-off not given, nearly all actives have IC50 up to about 0.91 µM); details: recombinant PfCDPK4, Kinase-Glo ATP depletion luminescence
Calcium-dependent protein kinase 4 (Plasmodium falciparum (isolate 3D7)), sequence (Q8IBS5 whole entry, looked up): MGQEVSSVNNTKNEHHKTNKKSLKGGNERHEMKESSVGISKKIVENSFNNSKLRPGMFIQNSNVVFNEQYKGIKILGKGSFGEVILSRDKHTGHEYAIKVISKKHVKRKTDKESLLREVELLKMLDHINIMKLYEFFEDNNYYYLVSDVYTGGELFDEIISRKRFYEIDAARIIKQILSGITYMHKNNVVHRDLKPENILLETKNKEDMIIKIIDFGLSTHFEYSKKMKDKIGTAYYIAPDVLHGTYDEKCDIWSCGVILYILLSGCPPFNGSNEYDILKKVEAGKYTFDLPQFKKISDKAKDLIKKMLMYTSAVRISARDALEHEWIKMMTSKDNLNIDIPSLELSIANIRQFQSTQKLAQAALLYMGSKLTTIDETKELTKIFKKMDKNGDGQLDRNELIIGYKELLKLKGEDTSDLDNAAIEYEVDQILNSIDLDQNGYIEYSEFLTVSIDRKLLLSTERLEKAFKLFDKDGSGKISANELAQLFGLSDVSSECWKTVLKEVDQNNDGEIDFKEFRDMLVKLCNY

L-lactate dehydrogenase (Plasmodium falciparum (isolate CDC / Honduras)), sequence (Q27743 whole entry, looked up): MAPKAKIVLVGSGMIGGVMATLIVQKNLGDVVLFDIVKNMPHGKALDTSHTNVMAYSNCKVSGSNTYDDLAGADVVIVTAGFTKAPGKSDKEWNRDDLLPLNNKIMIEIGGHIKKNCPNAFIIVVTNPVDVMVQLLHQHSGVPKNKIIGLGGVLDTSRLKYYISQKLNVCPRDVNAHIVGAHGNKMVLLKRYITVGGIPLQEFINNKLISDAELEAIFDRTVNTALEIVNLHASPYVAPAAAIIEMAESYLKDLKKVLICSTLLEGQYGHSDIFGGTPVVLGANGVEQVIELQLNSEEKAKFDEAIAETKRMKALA
Protein kinase 7 (PK7), Plasmodium falciparum 3D7 (PF3D7_0213400), sequence (Q7YTF7 1-343): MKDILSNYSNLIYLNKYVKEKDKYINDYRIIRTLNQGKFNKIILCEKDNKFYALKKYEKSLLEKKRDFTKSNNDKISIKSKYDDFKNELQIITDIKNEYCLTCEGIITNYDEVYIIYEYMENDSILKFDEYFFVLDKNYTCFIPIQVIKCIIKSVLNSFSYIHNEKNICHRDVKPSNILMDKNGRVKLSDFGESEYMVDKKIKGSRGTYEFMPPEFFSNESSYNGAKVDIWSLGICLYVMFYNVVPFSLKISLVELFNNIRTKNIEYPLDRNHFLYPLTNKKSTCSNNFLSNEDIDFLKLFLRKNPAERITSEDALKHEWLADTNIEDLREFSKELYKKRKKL
Calcium-dependent protein kinase 1 (Plasmodium falciparum (isolate 3D7)), sequence (P62344 whole entry, looked up): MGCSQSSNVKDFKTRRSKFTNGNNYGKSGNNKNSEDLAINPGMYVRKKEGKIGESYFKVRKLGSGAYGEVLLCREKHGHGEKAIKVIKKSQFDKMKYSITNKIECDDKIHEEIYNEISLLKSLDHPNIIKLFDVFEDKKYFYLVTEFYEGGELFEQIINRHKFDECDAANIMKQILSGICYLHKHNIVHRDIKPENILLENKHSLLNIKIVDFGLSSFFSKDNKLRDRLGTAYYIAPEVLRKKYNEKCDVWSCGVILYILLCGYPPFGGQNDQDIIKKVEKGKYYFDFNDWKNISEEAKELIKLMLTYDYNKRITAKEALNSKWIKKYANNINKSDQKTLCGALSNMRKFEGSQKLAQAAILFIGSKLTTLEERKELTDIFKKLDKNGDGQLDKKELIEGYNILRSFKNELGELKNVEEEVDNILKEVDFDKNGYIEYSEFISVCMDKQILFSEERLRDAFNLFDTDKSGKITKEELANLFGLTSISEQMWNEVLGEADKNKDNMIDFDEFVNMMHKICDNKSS
Plasmodium falciparum protein kinase 6 (PK6, PF3D7_1337100), sequence (Q8IDW1 1-305): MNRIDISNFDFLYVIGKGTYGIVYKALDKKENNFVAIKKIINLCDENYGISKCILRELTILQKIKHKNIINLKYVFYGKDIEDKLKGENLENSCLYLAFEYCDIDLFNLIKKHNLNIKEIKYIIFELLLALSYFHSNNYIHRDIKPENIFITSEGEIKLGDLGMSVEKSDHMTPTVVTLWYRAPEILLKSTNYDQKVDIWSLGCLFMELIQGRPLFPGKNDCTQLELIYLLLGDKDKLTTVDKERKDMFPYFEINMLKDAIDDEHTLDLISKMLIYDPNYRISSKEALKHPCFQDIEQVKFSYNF

CCc1cn2c3c(cc(C(=O)N[C@@H](Cc4cc(F)cc(F)c4)[C@H](O)CNC4CCCCC4)cc13)N(C)S(=O)(=O)CC2
inactive: inhibition [2] 9% | inhibition [3] -6% | outcome [5] | outcome [6] | outcome [7] | outcome [8]
active: growth inhibition [1] 99% | growth inhibition [4] 100%

O=C(NCC1CCC(C(=O)O)CC1)c1ccc(/C=C/C(=O)N2CCc3ccccc3C2c2ccc3c(c2)OCO3)cc1 (stereo not given)
active: inhibition [2] 66% | growth inhibition [4] 91%
inactive: growth inhibition [1] 17% | inhibition [3] 2% | outcome [5] | outcome [6] | outcome [7] | outcome [8]

c1ccc(C(c2ccccc2)N2CCC(NCc3ccc(OCCCN4CCCCC4)cc3)CC2)cc1
active: growth inhibition [1] 101% | inhibition [2] 74% | growth inhibition [4] 100%
inactive: inhibition [3] 4% | outcome [5] | outcome [6] | outcome [7] | outcome [8]

CC(C)N1CCC(N(Cc2ccc(-c3ccc(Cl)cc3)cc2)C(=O)Cn2c(CCc3cccc(F)c3F)cc(=O)c3ccccc32)CC1
inactive: inhibition [3] 4% | outcome [5] | outcome [6] | outcome [7] | outcome [8]
active: growth inhibition [1] 73% | inhibition [2] 62% | growth inhibition [4] 96%

CCN1CCN(CCCNc2c3ccccc3nc3ccccc23)CC1
active: growth inhibition [4] 100%
inactive: growth inhibition [1] 3% | inhibition [2] 44% | inhibition [3] -1% | outcome [5] | outcome [6] | outcome [7] | outcome [8]

Nc1ccc(-c2ccc3ccnc(N)c3c2)cc1
active: growth inhibition [1] 68% | growth inhibition [4] 102%
inactive: inhibition [2] 38% | inhibition [3] -1% | outcome [5] | outcome [6] | outcome [7] | outcome [8]

CCN1CCN(c2cc(C)c3cc(NC(=O)c4cccc(Cl)c4)ccc3n2)CC1
active: growth inhibition [1] 58% | growth inhibition [4] 100%
inactive: inhibition [2] 4% | inhibition [3] -4% | outcome [5] | outcome [6] | outcome [7] | outcome [8]

Cc1cc(N2CCCC2)nc(Nc2ccc(NC(=O)c3ccccc3C)cc2)n1
inactive: growth inhibition [1] 40% | inhibition [2] 22% | inhibition [3] 2% | outcome [5] | outcome [6] | outcome [7] | outcome [8]
active: growth inhibition [4] 100%

COc1ccc2nccc([C@@H](O)CN3CCC(NC(=O)/C=C/c4ccc5cc(C)[nH]c5c4)CC3)c2c1
inactive: inhibition [2] 7% | inhibition [3] -6% | outcome [5] | outcome [6] | outcome [7] | outcome [8]
active: growth inhibition [1] 93% | growth inhibition [4] 97%

CN(C)CC(=O)N(Cc1ccc(Cl)c(Cl)c1)Cc1csc(-c2ccc(CNCc3ccccc3)cc2)n1
inactive: growth inhibition [1] 32% | inhibition [2] 30% | inhibition [3] 4% | outcome [5] | outcome [6] | outcome [7] | outcome [8]
active: growth inhibition [4] 96%

COc1cc(OC)c2c(C)cc(NCCCN3CCOCC3)nc2c1
active: growth inhibition [4] 99%
inactive: growth inhibition [1] 3% | inhibition [2] 6% | inhibition [3] 0% | outcome [5] | outcome [6] | outcome [7] | outcome [8]

COc1ccc2nccc([C@@H](O)CN3CC[C@H](NCc4nc5c(cc4F)SCC(=O)N5)[C@H](F)C3)c2c1
active: growth inhibition [4] 95%
inactive: growth inhibition [1] 49% | inhibition [2] 9% | inhibition [3] -4% | outcome [5] | outcome [6] | outcome [7] | outcome [8]

O=C(/C=C/c1ccc(Cl)c(Cl)c1)NCCCCCN1CC[C@H](NC(=O)/C=C/c2ccccc2)C1
active: growth inhibition [4] 93%
inactive: growth inhibition [1] 1% | inhibition [2] 10% | inhibition [3] 1% | outcome [5] | outcome [6] | outcome [7] | outcome [8]

CCn1c(-c2nonc2N)nc2cnc(Oc3cccc(NC(=O)c4ccc(OCCN5CCCC5)cc4)c3)cc21
active: growth inhibition [4] 92%
inactive: growth inhibition [1] 1% | inhibition [2] 25% | inhibition [3] 2% | outcome [5] | outcome [6] | outcome [7] | outcome [8]

C=CCn1c(Sc2ccc(C#N)c([N+](=O)[O-])c2)nnc1-c1cccc(Cl)c1
inactive: inhibition [2] 41% | inhibition [3] -1% | outcome [5] | outcome [6] | outcome [7] | outcome [8]
active: growth inhibition [1] 54% | growth inhibition [4] 97%

Cn1nc(-c2cccc(CNC3CCc4ccccc43)c2)c2cnc(NCCCN3CCCC3)nc21 (stereo not given)
active: growth inhibition [4] 99%
inactive: growth inhibition [1] 15% | inhibition [2] 29% | inhibition [3] -2% | outcome [5] | outcome [6] | outcome [7] | outcome [8]

CCN1C(=O)N(CCC(C)C)C2(CCN(Cc3ccc(OC)cc3O)CC2)C1=O
active: growth inhibition [1] 77% | growth inhibition [4] 89%
inactive: inhibition [2] 13% | inhibition [3] 4% | outcome [5] | outcome [6] | outcome [7] | outcome [8]

CN1CCCc2ccc(NC(=O)Nc3ccc(-c4ccccc4)cc3)cc2C1
active: growth inhibition [4] 97%
inactive: growth inhibition [1] 47% | inhibition [2] 23% | inhibition [3] 0% | outcome [5] | outcome [6] | outcome [7] | outcome [8]

CN1CCN(CCCN(Cc2csc(-c3ccc(CNCc4ccccc4)cc3)n2)C(=O)Nc2ccc3ccccc3c2)CC1
inactive: inhibition [2] 12% | inhibition [3] 3% | outcome [5] | outcome [6] | outcome [7] | outcome [8]
active: growth inhibition [1] 63% | growth inhibition [4] 94%

CCNc1cc(C(=O)N[C@@H](Cc2ccccc2)[C@H](O)CNCCC(C)c2ccccc2)cc(N2CCCC2=O)c1 (stereo not given in full)
inactive: inhibition [2] 0% | inhibition [3] 3% | outcome [5] | outcome [6] | outcome [7] | outcome [8]
active: growth inhibition [1] 95% | growth inhibition [4] 99%

COc1cc(F)c2ncc(Cl)c([C@@H](O)CN3CCC(NCc4ccc5c(n4)NC(=O)CO5)CC3)c2c1
inactive: inhibition [2] 12% | inhibition [3] 1% | outcome [5] | outcome [6] | outcome [7] | outcome [8]
active: growth inhibition [1] 100% | growth inhibition [4] 101%

CC1CC(NCCCNc2cc(=O)c3ccccc3[nH]2)c2c(Cl)c(Cl)cc(Cl)c21 (stereo not given)
inactive: inhibition [2] 6% | inhibition [3] 2% | outcome [5] | outcome [6] | outcome [7] | outcome [8]
active: growth inhibition [1] 52% | growth inhibition [4] 87%

COc1ccc(CN2CCC(CNCc3cccc(-c4ccccc4)c3)CC2)cc1
active: growth inhibition [1] 92% | inhibition [2] 96% | growth inhibition [4] 100%
inactive: inhibition [3] 2% | outcome [5] | outcome [6] | outcome [7] | outcome [8]

CCn1ccc2c(N3CCCC3=O)cc(C(=O)N[C@@H](Cc3ccccc3)[C@H](O)CNCc3cccc(OC)c3)cc21
active: growth inhibition [1] 92% | growth inhibition [4] 94%
inactive: inhibition [2] 4% | inhibition [3] -5% | outcome [5] | outcome [6] | outcome [7] | outcome [8]

O=C(CCn1cncn1)N1CCCC(c2[nH]c3ccccc3c2-c2ccncc2)C1 (stereo not given)
active: growth inhibition [1] 79% | growth inhibition [4] 97%
inactive: inhibition [2] 1% | inhibition [3] -1% | outcome [5] | outcome [6] | outcome [7] | outcome [8]

O=C(/C=C/c1ccc(Cl)cc1)Nc1ccc2nc(CN3CCCC3)ccc2c1
active: growth inhibition [4] 85%
inactive: growth inhibition [1] 30% | inhibition [2] 47% | inhibition [3] -2% | outcome [5] | outcome [6] | outcome [7] | outcome [8]

Cn1cncc1CCN(Cc1ccc(-c2ccc(C(F)(F)F)cc2)cc1)C(=O)Cn1c(SCc2cccc(F)c2F)cc(=O)c2ccccc21
inactive: inhibition [2] 24% | inhibition [3] -5% | outcome [5] | outcome [6] | outcome [7] | outcome [8]
active: growth inhibition [1] 90% | growth inhibition [4] 99%

O=C(/C=C/c1ccc(Cl)c(Cl)c1)NCCCCCN1CCN(C(=O)Nc2cccc(F)c2)CC1
active: growth inhibition [4] 91%
inactive: growth inhibition [1] 1% | inhibition [2] 12% | inhibition [3] -1% | outcome [5] | outcome [6] | outcome [7] | outcome [8]

O=C(Nc1cccc(Oc2ccccc2)c1)N[C@H]1CCN(Cc2ccc(OCCCN3CCCCC3)cc2)C1
active: growth inhibition [1] 70% | inhibition [2] 94% | growth inhibition [4] 101%
inactive: inhibition [3] -2% | outcome [5] | outcome [6] | outcome [7] | outcome [8]

NC(=O)c1cccc(C(=O)Nc2cccc(-c3cccc(-c4nc5ccc(C(F)(F)F)cc5[nH]4)c3)c2)c1
active: growth inhibition [1] 85% | inhibition [2] 71% | growth inhibition [4] 100%
inactive: inhibition [3] -5% | outcome [5] | outcome [6] | outcome [7] | outcome [8]

Cc1nc(N)nc(N)c1CCCOc1cccc(Cl)c1
active: growth inhibition [4] 96%
inactive: growth inhibition [1] -1% | inhibition [2] 16% | inhibition [3] -4% | outcome [5] | outcome [6] | outcome [7] | outcome [8]

N#Cc1cnc2cc(-c3cnc(CNCCN4CCOCC4)s3)ccc2c1Nc1ccc(Oc2ccccc2)cc1
inactive: inhibition [2] 30% | inhibition [3] 2% | outcome [5] | outcome [6] | outcome [7] | outcome [8]
active: growth inhibition [1] 83% | growth inhibition [4] 97%

CC1CCN(CC[C@H]2CCCN2S(=O)(=O)c2cccc(NC(=O)Nc3ccc(C(F)(F)F)cc3)c2)CC1
inactive: growth inhibition [1] 41% | inhibition [2] 12% | inhibition [3] 2% | outcome [5] | outcome [6] | outcome [7] | outcome [8]
active: growth inhibition [4] 100%

COc1cc(-c2nc3ccc(N4CCN(C)CC4)cc3[nH]2)cc(OC)c1OC
inactive: growth inhibition [1] 15% | inhibition [2] 6% | inhibition [3] 0% | outcome [5] | outcome [6] | outcome [7] | outcome [8]
active: growth inhibition [4] 87%

CC(=O)c1ccc(NC(=O)CSc2nc(-c3ccccc3Cl)ns2)cc1
active: growth inhibition [1] 72% | growth inhibition [4] 89%
inactive: inhibition [2] -13% | inhibition [3] -1% | outcome [5] | outcome [6] | outcome [7] | outcome [8]

S=C(NCCN1CCOCC1)Nc1ccccc1
inactive: growth inhibition [1] 1% | inhibition [2] 3% | inhibition [3] 1% | outcome [5] | outcome [6] | outcome [7] | outcome [8]
active: growth inhibition [4] 94%

CCN(CC)CCN(Cc1ccc(-c2ccc(C(F)(F)F)cc2)cc1)C(=O)Cn1c(CCc2cccc(F)c2F)nc(=O)c2ccc(C(F)(F)F)cc21
inactive: inhibition [2] 19% | inhibition [3] -2% | outcome [5] | outcome [6] | outcome [7] | outcome [8]
active: growth inhibition [1] 55% | growth inhibition [4] 99%

CN(C)CCCN(C)c1cccc2c1nc(-c1cccnc1)n2CCNCc1ccccc1
inactive: inhibition [2] 4% | inhibition [3] 4% | outcome [5] | outcome [6] | outcome [7] | outcome [8]
active: growth inhibition [1] 88% | growth inhibition [4] 89%

O=C(Nc1ccc(Cl)cc1Cl)NC1CCN(CCCCCNC(=O)[C@@H]2C[C@H]2c2ccc(Cl)c(Cl)c2)CC1
inactive: growth inhibition [1] 30% | inhibition [3] 0% | outcome [5] | outcome [6] | outcome [7] | outcome [8]
active: inhibition [2] 67% | growth inhibition [4] 100%

NC(N)=NC(=O)Nc1ccc(Cl)c(Cl)c1
active: growth inhibition [4] 95%
inactive: growth inhibition [1] 13% | inhibition [2] 29% | inhibition [3] 1% | outcome [5] | outcome [6] | outcome [7] | outcome [8]
